Bioassay records deposited in PubChem by National Center for Advancing Translational Sciences (NCATS).
FLuc modulator = counter-screen for miR-21 project: firefly luciferase inhibitors or activators | P08659 | purified FLuc, Km substrates, luminescence inhibition | Potency, µM (top dose mostly 57.5 µM), hits mostly inhibitors | 6.9% of 360,000 active; also: nearly all actives have a fitted effect of over 55% in size
Target sequence (P08659 whole entry, looked up): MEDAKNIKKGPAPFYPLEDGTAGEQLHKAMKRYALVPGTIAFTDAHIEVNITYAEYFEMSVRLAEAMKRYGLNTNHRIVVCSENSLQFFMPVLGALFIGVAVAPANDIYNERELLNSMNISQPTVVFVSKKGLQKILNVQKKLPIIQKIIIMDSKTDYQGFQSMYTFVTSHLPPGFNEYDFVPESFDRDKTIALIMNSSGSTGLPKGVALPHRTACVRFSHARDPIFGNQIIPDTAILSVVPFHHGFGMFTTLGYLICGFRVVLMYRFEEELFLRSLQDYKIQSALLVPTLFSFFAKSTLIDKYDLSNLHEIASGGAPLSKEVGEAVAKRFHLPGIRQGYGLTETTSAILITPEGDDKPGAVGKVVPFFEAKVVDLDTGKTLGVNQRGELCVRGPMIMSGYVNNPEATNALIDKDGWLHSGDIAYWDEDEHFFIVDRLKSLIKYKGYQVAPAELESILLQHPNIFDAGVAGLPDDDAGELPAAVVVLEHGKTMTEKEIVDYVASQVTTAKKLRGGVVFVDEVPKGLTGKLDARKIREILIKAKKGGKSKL
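Purified P. pyralis luciferase (10nM final) with 10uM D-luciferin and 10uM ATP (Km levels) in 50mM Tris acetate pH 7.5, 10mM Mg acetate, 0.01% Tween-20, 0.05% BSA; qHTS 6-point titration, ~60 µM downward; luminescence read.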
Luc counter = counter-screen: inhibitors of Kinase-Glo firefly luciferase; Q27757; Kinase-Glo luciferase, ATP luminescence, 8 min; Potency, µM (highest dose often 38.3 µM), most hits filed as inhibitors; 0.28% of 200,000 active; also: nearly all actives have a fitted effect of over 60% in size
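Light output from Kinase-Glo luciferase with luciferin and 10 uM ATP in 50 mM imidazole pH 7.2, KCl, MgCl2, Tween 20, BSA; compound pin-delivered, 8-min ambient incubation, then luminescence read.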
SMN2 splice enh = SMN2 splice variant enhancement | HEK293 SMN2-luciferase splicing reporter, luminescence, 30-36 h | Potency, µM (doses to about 46.1 µM), most hits filed as activators | 2.8% of 210,000 active; also: nearly all actives have a fitted effect of over 55% in size
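HEK293 cells carry an SMN2 minigene-luciferase reporter in which exon 7 inclusion puts luciferase in frame. Cells were seeded at 2000 cells/well, attached for 10-12 hours, then exposed to compounds for 30-36 hours at 37C before ONE-Glo luminescence.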
NPC1 prom act = activates the NPC1 promoter; Potency, µM (doses to about 9.22 µM), actives largely listed as activators; 2.4% of 320,000 active; Huh7 NPC1 promoter luciferase reporter, 24 h; AID 485313; also: nearly all actives have a fitted effect of over 60% in size
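Luminescence from an NPC1 promoter-driven luciferase reporter in stably transfected Huh7 cells was measured after 24 h compound treatment at 37 °C, followed by 10 min ambient incubation with luciferase detection reagent.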
Rab9 prom act = activates the Rab9 promoter; Huh7 Rab9 promoter-luciferase reporter, luminescence, 24 h; Potency, µM (top dose mostly 9.22 µM), most hits filed as activators; 2.8% of 320,000 active; AID 485297; also: nearly all actives have a fitted effect of over 60% in size
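Rab9 promoter-driven luciferase in stably transfected Huh7 cells; 1500 cells/well rested 2 h, exposed to compound in DMSO for 24 h at 37 °C, 5% CO2. Luminescence read 10 min after adding luciferase reagent at ambient temperature.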
ELG1 genotox = genotoxicity induction in ELG1-luciferase HEK293T cells | HEK293T ELG1-luciferase reporter, luminescence, 16 h | Potency, µM (top dose mostly 46 µM), hits mostly activators | 1.3% of 330,000 active; also: nearly all actives have a fitted effect of over 60% in size
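Step 1: seed 2,000 HEK293T ELG1-luciferase cells per well. Step 2: add compound or DMSO, incubate 16 hr at 37 °C. Step 3: ONE-Glo, 30 min at room temperature, read luminescence.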
Hits are given with their value; – = inactive; ? = inconclusive; · = no result given; [ ] = another dose, or the depositor's remark. The list is not random: actives were taken first. Their share in the collection is about 7.4%. Calls follow the shape of the dose curve; as a rule, active = well fitted curve in the direction sought with a large enough effect; inconclusive = small, poorly fitted or top-dose-only effect, or another doubt; inactive = no such curve, though single readings can be large; an effect the other way counts as inactive or inconclusive.

SMILES	FLuc modulator	Luc counter	SMN2 splice enh	NPC1 prom act	Rab9 prom act	ELG1 genotox
COc1cccc(NC(=S)Nc2cc(C)cc(C)n2)c1	2.13µM	·	·	–	–	–
CCOCC(=O)Nc1nc2ccc(C)cc2s1	9.5µM	–	10µM	?	1.8µM	?
NC(=O)c1sc2nc(-c3cccs3)ccc2c1N	9.5µM	·	·	?	?	?
Cc1cc(C)nc(Nc2nc3ccccc3[nH]2)n1	?	–	13µM	?	?	?
O=C(COC(=O)c1cccnc1)c1ccc(Cl)cc1	10.7µM	–	–	–	–	–
O=C(CN1CCCCC1)Nc1nc(-c2ccc(Cl)cc2)cs1	17µM	·	·	–	–	–
COc1ccccc1-c1nc(-c2ccc(Br)cc2)no1	4.8µM	–	16µM	?	5µM	3.7µM
COC(=O)c1cnn2c(C)c(Cc3c(C)cc(C)cc3C)c(C)nc12	–	·	·	·	·	·
COC(=O)c1ccccc1NC(=O)c1noc2c1CCCC2	17µM	–	–	–	–	–
O=C(Nc1nc(=O)c2ccccc2s1)c1ccccc1	4.3µM	–	–	–	–	7.3µM
CCN(CC(=O)Nc1ccc(NC(C)=O)cc1)C(=O)/C=C/c1cn(-c2ccccc2)nc1-c1cccs1	16.9µM	·	·	–	?	–
C=C1OC(CO)(n2cnc3c(N)ncnc32)C(O)C1O (configuration not stated)	·	–	·	·	·	·
O=C(/C=C/c1cccc([N+](=O)[O-])c1)c1ccc2c(c1)OCCO2	?	–	–[1.84 µM]	–	–	?
Cc1ccc(C(=O)N(CC(C)C)c2nc3ccccc3s2)o1	?	·	·	–	–	–
CCOC(=O)N1CCN(C(=O)CN(c2ccc(C)cc2C)S(=O)(=O)c2ccccc2)CC1	–	·	–	·	·	·
Cc1ccc(C(=O)NC(c2ccccc2)C(Cl)Cl)cc1 (configuration not stated)	21.3µM	–	–	–	–	–
COC(=O)c1c(C)[nH]c(C(=O)CC#N)c1C	–	–	?	–	–	–
Cn1ccc(C(=O)Nc2sc3c(c2C#N)CCC3)n1	?	·	·	–	–	–
CC1CCN(CC(=O)Nc2ccc3c(c2)OCO3)CC1	–	·	·	–	–	–
COc1ccc(-c2cc(C(=O)O)c3sc(N4CCCCC4)nc3n2)cc1OC	4.8µM	–	–[1.84 µM]	–	–	–
COC(=O)C[C@H]1c2ccccc2C2=C(C[C@@H](C)[C@H]3C(=O)NC(=O)[C@@H]23)N1C(=O)OC	·	–[7.66 µM]	–[9.22 µM]	·	·	·
COc1ccc(/C=N\NC(=O)c2sccc2C)cc1Cn1nc(C)cc1C	–	·	·	–	–	9.2µM
CCCC(=O)c1cc(O)c(O)cc1O	·	·	–	·	·	·
O/C(=C\c1ccc2ccccc2n1)c1ccc(O)cc1O	1.5µM	–	8.9µM	1.1µM	2.2µM	2.6µM
COc1cccc(NC(=S)NN=C2CCCCCC2)c1	8.5µM	–	14µM	3.5µM	3.2µM	?
SMILES	FLuc modulator	Luc counter	SMN2 splice enh	NPC1 prom act	Rab9 prom act	ELG1 genotox
O=C(CSc1nnc(-c2ccccn2)o1)Nc1ccccc1Cl	–	·	·	?	0.56µM	?
O=C(c1cc2ccccc2oc1=O)N(Cc1ccco1)C1CCS(=O)(=O)C1 (configuration not stated)	15µM	–	–	?	?	18µM
COc1cc(-c2nnc(SCC(=O)N3CCCc4ccccc43)o2)cc(OC)c1OC	–	·	–	·	·	·
COc1ccccc1-c1cc(=O)c2cc(O)ccc2o1	·	–	·	·	·	·
CC1CCc2c(sc(/N=C/N(C)C)c2C#N)C1 (configuration not stated)	15.1µM	–	–	–	4.47µM	?
COc1ccccc1N1CCN(C(=O)c2ccc3[nH]c(C)c(C)c3c2)CC1	–	·	·	–	–	?
Cc1nc2nc(NC(=O)c3ccco3)nn2c(C)c1Cl	?	·	·	3.5µM	3.2µM	18µM
COc1ccc(C(=O)CCc2nc3ccccc3s2)cc1	19µM	–	–	–	–	–
CCOC(=O)c1[nH]c(C)c(CCC(=O)NCc2ccc(N(C)C)cc2)c1C	–	·	·	·	·	·
COc1ccc(C(=O)N2CCC3(CCN(Cc4ccccc4OC)CC3)CC2)cc1	·	–	–	·	·	·
Cc1c(C)c2ccc(OCC(=O)Nc3cccnc3)c(C)c2oc1=O	11µM	·	·	?	–	?
O=C(Nc1ccc(Br)cc1)Nc1ccccc1Cl	2.7µM	·	·	2.2µM	?	?
N#Cc1ccc(CSc2nnc(Nc3ccccc3)s2)cc1	–	–	–	–	–	–
CCn1c(SCC(=O)Nc2ccccc2)nc2c([nH]c3ccccc32)c1=O	–	·	·	·	·	·
COc1cccc2sc3ccc(NCc4ccc5c(c4)OCO5)cc3c(=O)c12	?	·	·	–	–	–
Cc1oc(C(=O)Nc2ccc(O)cc2)cc1COc1ccccc1	?	–	?	–	–	?
C/C=C/c1ccc(OCCn2nnc3ccccc32)c(OC)c1	16.9µM	·	·	–	?	?
COc1ccc(/C=C(\NC(=O)c2ccccc2)C(=O)NC2CCCCC2)cc1	–	·	–	·	·	·
CCn1nccc1C(=O)Nc1ccc(C(=O)OC(C)C)cc1	19µM	·	·	?	?	–
Oc1ccc(-c2csc(NCc3ccco3)n2)cc1	11µM	–	–	–	–	18µM
COc1cc(Cl)ccc1OCc1cc(C(=O)N2C[C@H]3CC[C@H]2C3)no1	8.5µM	·	·	3.5µM	1.4µM	8.2µM
COc1cc(O)oc1C=Nc1ccc(Oc2ccccc2)cc1	15µM	–	–	?	?	–
CC(C)(C)C(=O)CSc1nc2ccsc2c(=O)n1Cc1ccccc1Cl	–	·	·	·	·	·
COc1cc(NC(=O)CCn2c(-c3ccccc3)cc(C(C)=O)c2C)cc(OC)c1	–	·	·	·	·	·
COc1cc(OC)c(C2CC(=O)N3CN(c4ccc(C)cc4)CSC3=C2C#N)cc1OC (configuration not stated)	15µM	–	–	?	–	–
SMILES	FLuc modulator	Luc counter	SMN2 splice enh	NPC1 prom act	Rab9 prom act	ELG1 genotox
COc1ccc(C2CC(=O)c3ccccc3O2)cc1 (configuration not stated)	15µM	–	–	?	?	?
O=S(=O)(Cc1nc2ccccc2s1)c1ccccc1	12µM	–	14µM	2µM	3.2µM	4.6µM
COc1c(C=O)c(=O)[nH]c2c(OC)cccc12	·	–	–	·	·	·
NC(=O)c1cnn(-c2cccc(Cl)c2)c1N	–	·	·	–	–	–
CC(=O)Nc1ccc(N/C=C/C(=O)c2ccc(C)o2)cc1	8.5µM	–	–	4µM	?	?
COCCCNC(=O)Cn1nnc(-c2ccc(NC(=O)c3ccccc3F)cc2)n1	13µM	–	?	–	–	–
COc1ccc(-c2[nH]c(-c3ccc(O)cc3)nc2-c2ccccc2)cc1	?	·	–	·	·	·
CCN(CC)c1ccc(C2Nc3cccc4cccc(c34)N2)cc1	11µM	·	·	–	–	–
Cc1oc2ncn(CC(C)C)c(=O)c2c1C(=O)Nc1cc(F)ccc1F	–	·	·	·	·	·
